The panel holds about 79,000 compounds, 15% with a hit somewhere; the sample as a whole holds those more often. Unmarked numbers belong to inactive results. Calls of active or inactive are those of the source. Cut-off read from the data, not from the text of the source: active = growth inhibition above about 70%; inactive = the rest.

Experiment [1] can be described thus: NCI Yeast Anticancer Drug Screen. Data for the rad50 strain (AID 155).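 Note: 0% = growth of vehicle-only cultures of the same strain.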 To be noted: S. cerevisiae rad50 strain growth inhibition, hits give high values. The method in brief: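 Growth of the mutant yeast was measured after compound exposure and referenced to vehicle-treated cultures.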
Experiment [2] in a line: NCI Yeast Anticancer Drug Screen. Data for the mec2-1 strain (AID 157). The conditions noted are these: S. cerevisiae mec2-1 strain, hits give high values. The method in brief:
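mec2-1 yeast strain, carrying an alteration in DNA damage repair or cell cycle control, was exposed to compounds; growth inhibition was measured relative to vehicle-treated controls.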

Experiment [3] in a line: NCI Yeast Anticancer Drug Screen. Data for the sgs1 mgt1 strain (AID 161).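 Note: 0% = growth of cultures given vehicle only.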 To be noted: S. cerevisiae sgs1 mgt1 strain, hits give high values. The method in brief: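 Growth of a repair-deficient yeast mutant was monitored after compound treatment and expressed as inhibition relative to vehicle-treated cultures.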
Experiment [4] in a line: NCI Yeast Anticancer Drug Screen. Data for the cln2 rad14 strain (AID 165).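 Note: 0% = growth equal to vehicle treated cultures.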 To be noted: S. cerevisiae cln2 rad14 strain, hits give high values. The method in brief: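 Yeast carrying cln2 and rad14 alterations (cell cycle control and DNA damage repair) were exposed to compounds. Growth inhibition was measured against vehicle-treated controls.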
A short description of experiment [5]: NCI Yeast Anticancer Drug Screen. Data for the bub3 strain (AID 167). The conditions noted are these: S. cerevisiae bub3 mutant strain, hits give high values. The method in brief: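 Whole-cell yeast assay. The mutant strain was incubated with compounds, and growth inhibition was determined by comparison with vehicle-treated cells.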
Experiment [6] can be described thus: NCI Yeast Anticancer Drug Screen. Data for the mlh1 rad18 strain (AID 175). The conditions noted are these: S. cerevisiae mlh1 rad18 strain growth inhibition, hits give high values. The method in brief:
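Growth inhibition of the yeast strain was measured after compound exposure and expressed relative to vehicle-treated controls. The strain carries defined defects in DNA damage repair.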

Setting [7] is: at 5.0 µM (retest, dose inferred, filed as 0.5).
[8] abbreviates: at 50.0 µM (retest, dose inferred, filed as 5.0).

In the case of `O=P(N=P(c1ccccc1)(c1ccccc1)c1ccccc1)(c1ccccc1)c1ccccc1`, the growth inhibition was 70% (active) in experiment [1] (setting [7]); 96% (active) in experiment [1] (setting [8]); 88% (active) in experiment [1] (at 50.0 µM); 60% in experiment [2] (setting [7]); 99% (active) in experiment [2] (setting [8]); 91.6% (active) in experiment [2] (at 50.0 µM). Moreover, the growth inhibition in experiment [3] (setting [7]) is 49%; in experiment [3] (setting [8]), 99% (active); in experiment [3] (at 50.0 µM), 79% (active); in experiment [4] (setting [7]) it was 40%; in experiment [4] (setting [8]), 98% (active); in experiment [4] (at 50.0 µM) it was 92.5% (active). For the same compound, the growth inhibition in experiment [5] (setting [7]) is 62%; in experiment [5] (setting [8]), 99% (active); in experiment [5] (at 50.0 µM) it was 87.2% (active); in experiment [6] (setting [7]) it was 71% (active); in experiment [6] (setting [8]) it was 98% (active); in experiment [6] (at 50.0 µM) it was 88.7% (active).
With `CCOC(=O)C(=Cc1ccccc1)C(=O)OCC`, the growth inhibition in experiment [1] (setting [7]) is 20%; in experiment [1] (setting [8]), 92% (active); in experiment [1] (at 50.0 µM), 73% (active); in experiment [2] (setting [7]), 20%; in experiment [2] (setting [8]), 91% (active); in experiment [2] (at 50.0 µM), 88.8% (active). Moreover, the growth inhibition was 9% in experiment [3] (setting [7]); 92% (active) in experiment [3] (setting [8]); 92.6% (active) in experiment [3] (at 50.0 µM); 13% in experiment [4] (setting [7]); 78% (active) in experiment [4] (setting [8]); 69.5% in experiment [4] (at 50.0 µM). Moreover, the growth inhibition in experiment [5] (setting [7]) is 48%; in experiment [5] (setting [8]), 94% (active); in experiment [5] (at 50.0 µM) it was 92.2% (active); in experiment [6] (setting [7]), 12%; in experiment [6] (setting [8]), 94% (active); in experiment [6] (at 50.0 µM) it was 93.3% (active).
As to `COc1ccc2c(c1)N=C(N)n1c(nc3ccccc31)S2`, the growth inhibition in experiment [1] (setting [7]) was -1%; in experiment [1] (setting [8]), 51%; in experiment [1] (at 50.0 µM), 60.6%; in experiment [2] (setting [7]), -6%; in experiment [2] (setting [8]) it was 42%; in experiment [2] (at 50.0 µM), 54.6%. Also, the growth inhibition in experiment [3] (setting [7]) is -10%; in experiment [3] (setting [8]), 83% (active); in experiment [3] (at 50.0 µM), 74.3% (active); in experiment [4] (setting [7]), -33%; in experiment [4] (setting [8]), 34%; in experiment [4] (at 50.0 µM) it was 36.1%. Further, the growth inhibition in experiment [5] (setting [7]) is -37%; in experiment [5] (setting [8]), 36%; in experiment [5] (at 50.0 µM), 69.7%; in experiment [6] (setting [7]) it was -14%; in experiment [6] (setting [8]), 57%; in experiment [6] (at 50.0 µM), 56.8%.
Turning to `CC(C)(C)c1cc(Nc2ccc([N+](=O)[O-])cc2[N+](=O)[O-])cc(C(C)(C)C)c1O`, the growth inhibition in experiment [1] (setting [7]) is 4%; in experiment [1] (setting [8]), 99% (active); in experiment [1] (at 50.0 µM), -14.9%; in experiment [2] (setting [7]), 7%; in experiment [2] (setting [8]), 100% (active); in experiment [2] (at 50.0 µM), 14.3%. The growth inhibition in experiment [3] (setting [7]) was 6%; in experiment [3] (setting [8]), 99% (active); in experiment [3] (at 50.0 µM) it was 10.4%; in experiment [4] (setting [7]), -1%; in experiment [4] (setting [8]), 99% (active); in experiment [4] (at 50.0 µM) it was -45.6%. Moreover, the growth inhibition was 8% in experiment [5] (setting [7]); 99% (active) in experiment [5] (setting [8]); -0.9% in experiment [5] (at 50.0 µM); -1% in experiment [6] (setting [7]); 99% (active) in experiment [6] (setting [8]); 8.45% in experiment [6] (at 50.0 µM).
Turning to `CCC[CH2][Sn]([S][Sn]([CH2]CCC)([c]1ccccc1)[c]1ccccc1)([c]1ccccc1)[c]1ccccc1`, the growth inhibition is 97% (active) in experiment [1] (setting [7]); 94% (active) in experiment [1] (setting [8]); 99.3% (active) in experiment [1] (at 50.0 µM); 93% (active) in experiment [2] (setting [7]); 95% (active) in experiment [2] (setting [8]); 99.5% (active) in experiment [2] (at 50.0 µM). Further, the growth inhibition in experiment [3] (setting [7]) was 99% (active); in experiment [3] (setting [8]), 93% (active); in experiment [3] (at 50.0 µM) it was 99.5% (active); in experiment [4] (setting [7]), 97% (active); in experiment [4] (setting [8]) it was 83% (active); in experiment [4] (at 50.0 µM) it was 98% (active). Also, the growth inhibition in experiment [5] (setting [7]) is 98% (active); in experiment [5] (setting [8]) it was 87% (active); in experiment [5] (at 50.0 µM), 98.8% (active); in experiment [6] (setting [7]), 98% (active); in experiment [6] (setting [8]), 91% (active); in experiment [6] (at 50.0 µM) it was 99.3% (active).
As for `CC(c1ccc2cccc(F)c2c1)c1ccccc1C(=O)O` (stereo not given), the growth inhibition was 3% in experiment [1] (setting [7]); 99% (active) in experiment [1] (setting [8]); 99% (active) in experiment [1] (at 50.0 µM); 6% in experiment [2] (setting [7]); 98% (active) in experiment [2] (setting [8]); 96% (active) in experiment [2] (at 50.0 µM). Moreover, the growth inhibition in experiment [3] (setting [7]) was -1%; in experiment [3] (setting [8]), 96% (active); in experiment [3] (at 50.0 µM), 98.2% (active); in experiment [4] (setting [7]) it was 1%; in experiment [4] (setting [8]), 98% (active); in experiment [4] (at 50.0 µM), 97.5% (active). Moreover, the growth inhibition in experiment [5] (setting [7]) was 0%; in experiment [5] (setting [8]) it was 97% (active); in experiment [5] (at 50.0 µM), 93.9% (active); in experiment [6] (setting [7]) it was 5%; in experiment [6] (setting [8]), 99% (active); in experiment [6] (at 50.0 µM) it was 98.2% (active).
Take `CC[n+]1cnc(N)c2c(-c3ccc(Cl)cc3)cn(-c3ccc(C)cc3)c21`: the growth inhibition in experiment [1] (setting [7]) is -2%; in experiment [1] (setting [8]), 98% (active); in experiment [1] (at 50.0 µM) it was 93.1% (active); in experiment [2] (setting [7]), -4%; in experiment [2] (setting [8]) it was 99% (active); in experiment [2] (at 50.0 µM), 95.5% (active). Moreover, the growth inhibition in experiment [3] (setting [7]) was -6%; in experiment [3] (setting [8]), 99% (active); in experiment [3] (at 50.0 µM), 97.9% (active); in experiment [4] (setting [7]) it was -6%; in experiment [4] (setting [8]) it was 98% (active); in experiment [4] (at 50.0 µM), 46.9%. Further, the growth inhibition is -1% in experiment [5] (setting [7]); 98% (active) in experiment [5] (setting [8]); 80.3% (active) in experiment [5] (at 50.0 µM); -3% in experiment [6] (setting [7]); 98% (active) in experiment [6] (setting [8]); 97.8% (active) in experiment [6] (at 50.0 µM).
As for `CCCCN(CCCC)CC(O)c1cc(-c2ccc(Cl)cc2)nc2c(Cl)cccc12` (stereo not given), the growth inhibition in experiment [1] (setting [7]) was 1%; in experiment [1] (setting [8]) it was 6%; in experiment [1] (at 50.0 µM), 99% (active); in experiment [2] (setting [7]), -2%; in experiment [2] (setting [8]) it was 1%; in experiment [2] (at 50.0 µM) it was 99.5% (active). Further, the growth inhibition in experiment [3] (setting [7]) was 1%; in experiment [3] (setting [8]), 12%; in experiment [3] (at 50.0 µM) it was 99.2% (active); in experiment [4] (setting [7]), -3%; in experiment [4] (setting [8]) it was -13%; in experiment [4] (at 50.0 µM), 98.5% (active). Moreover, the growth inhibition in experiment [5] (setting [7]) is -4%; in experiment [5] (setting [8]), 0%; in experiment [5] (at 50.0 µM), 98.8% (active); in experiment [6] (setting [7]) it was -3%; in experiment [6] (setting [8]) it was -4%; in experiment [6] (at 50.0 µM), 99.3% (active).
`Cc1c(Cl)ccc(O)c1[N+](=O)[O-]`: the growth inhibition is 2% in experiment [1] (setting [7]); 87% (active) in experiment [1] (setting [8]); 91.6% (active) in experiment [1] (at 50.0 µM); 2% in experiment [2] (setting [7]); 86% (active) in experiment [2] (setting [8]); 91.7% (active) in experiment [2] (at 50.0 µM). Moreover, the growth inhibition was 3% in experiment [3] (setting [7]); 82% (active) in experiment [3] (setting [8]); 96.1% (active) in experiment [3] (at 50.0 µM); 2% in experiment [4] (setting [7]); 75% (active) in experiment [4] (setting [8]); 84.8% (active) in experiment [4] (at 50.0 µM). In addition, the growth inhibition in experiment [5] (setting [7]) was 5%; in experiment [5] (setting [8]), 93% (active); in experiment [5] (at 50.0 µM), 88.8% (active); in experiment [6] (setting [7]), -1%; in experiment [6] (setting [8]) it was 97% (active); in experiment [6] (at 50.0 µM) it was 94% (active).
`COc1ccc2c(c1)CCCN2CCCCCCCCCCN1CCCCC1`: the growth inhibition in experiment [1] (setting [7]) was 13%; in experiment [1] (setting [8]) it was 38%; in experiment [1] (at 50.0 µM), 71.3% (active); in experiment [2] (setting [7]), 7%; in experiment [2] (setting [8]) it was 34%; in experiment [2] (at 50.0 µM), 56.9%. In addition, the growth inhibition in experiment [3] (setting [7]) was 36%; in experiment [3] (setting [8]), 73% (active); in experiment [3] (at 50.0 µM) it was 80.8% (active); in experiment [4] (setting [7]), 28%; in experiment [4] (setting [8]), 28%; in experiment [4] (at 50.0 µM) it was 71.2% (active). Besides, the growth inhibition is 35% in experiment [5] (setting [7]); 60% in experiment [5] (setting [8]); 59.8% in experiment [5] (at 50.0 µM); 25% in experiment [6] (setting [7]); 25% in experiment [6] (setting [8]); 61.4% in experiment [6] (at 50.0 µM).

The values are drawn from PubChem BioAssay (NCI).
